Assay [1] deals with Calcium and integrin-binding protein 1 (Homo sapiens) (UniProt Q99828). Nature of the assay: Primary qHTS for Identification of Calcium Integrin Binding Protein 1 (CIB1) Competitor (AID 1508620).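 Further: GST tagged CIB1 binding a fluorescein labelled alphaIIb integrin peptide tracer; top concentration of the series differs between compounds.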 To be noted: CIB1-GST / FITC-alphaIIb peptide fluorescence polarization; series mostly up to 114 µM. The gist of the method: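 CIB1-GST (1 uM final) and compound incubated 15 min at room temperature before adding FITC-alphaIIb peptide tracer (100 nM final). Competition for binding read by fluorescence polarization (ex 480, em 540) after another 15 min at room temperature.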
Chain of Calcium and integrin-binding protein 1 (Homo sapiens) (Q99828 whole entry, looked up): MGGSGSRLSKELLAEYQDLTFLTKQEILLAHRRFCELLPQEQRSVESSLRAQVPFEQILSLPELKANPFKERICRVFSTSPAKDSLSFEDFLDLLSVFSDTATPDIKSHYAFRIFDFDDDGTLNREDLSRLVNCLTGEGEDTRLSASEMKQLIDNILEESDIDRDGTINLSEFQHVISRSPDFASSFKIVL

Assay [2] is described as follows: Primary qHTS for inhibitors of nuclear receptor binding SET domain protein 2 (NSD2) in an isogenic RCH-ACV NSD2 p.E1099K mutant (9B) (AID 1645876). Further: nearly all actives have a fitted effect of over 70% in size. Further: potency means the concentration at half of the fitted maximal effect. To be noted: RCH-ACV (leukaemia line) NSD2 E1099K (9B) viability, CellTiter-Glo, 72 h; series mostly up to 44.9 µM. For orientation: qHTS replaces the single test concentration by a dilution series.
The target in assay [3] is N-terminal Xaa-Pro-Lys N-methyltransferase 1 (Homo sapiens) (UniProt Q9BV86). Nature of the assay: Confirmatory qHTS for Inhibitors of N-terminal methyltransferase 1 (NTMT1): MTaseGlo Assay (AID 1645874). Further: nearly all actives have a fitted effect of over 65% in size. Further: potency means the concentration at half of the fitted maximal effect. The note with it: NTMT1 enzyme, MTase-Glo SAH luminescence; series mostly up to 100 µM. The procedure, abridged: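 Inhibition was derived from luminescence after SAH-to-ATP conversion, scaled between no-enzyme and DMSO wells, then fitted by 4-parameter Hill. Conditions: 125 nM NTMT1, 100 uM SAM, 1 uM SPKRIA, 30 min RT.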
Chain of N-terminal Xaa-Pro-Lys N-methyltransferase 1 (Homo sapiens) (Q9BV86 whole entry, looked up): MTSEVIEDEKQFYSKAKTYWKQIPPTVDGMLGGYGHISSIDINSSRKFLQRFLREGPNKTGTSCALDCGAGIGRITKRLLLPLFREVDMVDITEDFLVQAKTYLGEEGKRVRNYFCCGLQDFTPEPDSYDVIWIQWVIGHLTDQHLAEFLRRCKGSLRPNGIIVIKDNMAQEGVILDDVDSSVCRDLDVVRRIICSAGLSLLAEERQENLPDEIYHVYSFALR

Assay [4] has as its target Cytochrome P450 2C9 (Homo sapiens) (UniProt P11712). Nature of the assay: Cytochrome P450 family 2 subfamily C member 9 (CYP2C9) small molecule antagonists: luciferase biochemical (cell-free) qHTS assay (AID 1645842; active means well fitted curve in the direction sought with a large enough effect in the repeat runs; an effect the other way counts as inactive or inconclusive; further: nearly all actives have a fitted effect of over 55% in size; further: potency means the concentration at half of the fitted maximal effect). To be noted: P450-Glo CYP2C9 enzyme assay, luciferin luminescence; series mostly up to 57.4 µM. The gist of the method:
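P450-Glo CYP2C9 system: proluciferin substrate with enzyme in mix containing 0.4% BSA, 10 min at room temperature, then NADPH regeneration solution added and incubated 1 h at 37C. Detection reagent stopped reaction; luminescence read after 20 min as RLU.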

Structures are written as SMILES. Values joined by “and” are separate entries in the source; they are usually repeats but may differ in a detail not shown here. Equal values may be shown once. Results filed as inconclusive are left out. Active and inactive are the calls of the source. Unless noted, the call rests on the fitted dose curve; in most records, active means well fitted curve in the direction sought with a large enough effect; inconclusive means small, poorly fitted or top-dose-only effect, or another doubt; inactive means no such curve, though single readings can be large; an effect the other way counts as inactive or inconclusive.

Chain of Cytochrome P450 2C9 (Homo sapiens) (P11712 whole entry, looked up): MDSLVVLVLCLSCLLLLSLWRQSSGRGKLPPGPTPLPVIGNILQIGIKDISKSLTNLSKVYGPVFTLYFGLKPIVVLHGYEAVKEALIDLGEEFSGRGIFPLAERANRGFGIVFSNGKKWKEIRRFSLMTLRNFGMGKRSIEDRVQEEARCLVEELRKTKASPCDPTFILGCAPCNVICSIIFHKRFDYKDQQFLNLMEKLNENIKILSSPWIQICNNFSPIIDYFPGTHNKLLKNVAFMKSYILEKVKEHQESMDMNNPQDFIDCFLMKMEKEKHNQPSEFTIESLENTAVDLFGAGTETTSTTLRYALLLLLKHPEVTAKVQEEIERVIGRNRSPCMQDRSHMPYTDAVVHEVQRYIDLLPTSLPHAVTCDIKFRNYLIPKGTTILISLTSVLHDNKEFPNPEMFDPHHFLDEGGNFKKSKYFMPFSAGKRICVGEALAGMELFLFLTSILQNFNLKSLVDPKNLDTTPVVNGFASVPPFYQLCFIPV

Consider `Cc1c(CN2CCN(C(=O)C(C)O)CC2)sc2c(N3CCOCC3)nc(-c3cnc(N)nc3)nc12` (stereo not drawn), for which the Potency entry in assay [1] is “inactive”. Moreover, the Potency in assay [2] was 0.0578 µM (active).
`C/C=C/c1ccc2oc(-c3ccc(O)c(OC)c3)c(C)c2c1`: the Potency entry in assay [1] and in assay [3] was “inactive” throughout. Further, in assay [2], the Potency was 14.5 µM (active).
For `C[C@@H]1C[C@H]2O[C@@H]2/C=C\C=C\C(=O)Cc2c(Cl)c(O)cc(O)c2C(=O)O1`, the Potency result in assay [1] was “inactive”. The Potency in assay [2] was 488 nM (active) and 640 nM (active).
As to `CC1=CC(=O)CC(C)(C)[C@H]1/C=C/C(CO)O[C@@H]1O[C@H](CO)[C@@H](O)[C@H](O)[C@H]1O` (stereo partly drawn), the Potency entry in assay [1] and in assay [2] was “inactive” in each case.
In the case of `CCCC(=O)O[C@@H]1[C@@H]2[C@@H](OC(C)=O)[C@]3(C)C(=O)[C@H]4[C@@H](OC(C)=O)C(C)(C)C[C@H]4[C@]3(C)C(=O)[C@@]2(OC(C)=O)C[C@@H]1C`, the Potency result in assay [1] and in assay [2] was “inactive” in each case.
For `O=C(O[C@H]1[C@@H]2C[C@@H]3OC[C@](O)([C@@H]1Cl)[C@H]2C(O[C@@H]1O[C@H](CO)[C@@H](O)[C@H](O)[C@H]1O)O3)c1ccc(O)c(O)c1` (stereo partly drawn), the Potency entry in assay [1] and in assay [2] was “inactive” each time.
In the case of `CC(=O)OC12COC1CC(O)C1(C)C(=O)C(O)C3=C(C)C(OC(=O)C(O)C(NC(=O)OC(C)(C)C)c4ccccc4)CC(O)(C(OC(=O)c4ccccc4)C21)C3(C)C` (stereo not drawn), in assay [1], the Potency entry was “inactive”. Moreover, the Potency in assay [2] was 0.0065 µM (active).
For the molecule `O=C(CSc1nc2c(c(=O)n1-c1ccccc1)SCC2)Nc1ccc(-c2ccccc2)cn1`, the Potency entry in assay [1] is “inactive”. The Potency in assay [4] is 0.379 µM (active); in assay [2], 0.0365 µM (active).
On to `C[C@]12C=C[C@@]3(CCC4[C@](C)(CO)CCC[C@@]4(C)C3CC1)C2` (stereo partly drawn), for which the Potency result in assay [1] and in assay [2] was “inactive” each time.
Regarding `CCCCc1ccc(C(=O)Nc2cc(-c3ccc(Cl)cc3)nn2-c2ccc(Cl)cc2)cc1`, the Potency entry in assay [1], in assay [4] and in assay [2] was “inactive” throughout.
Take `Cc1cnc(Nc2ccc(F)cc2Cl)nc1-c1c[nH]c(C(=O)NC(CO)c2cccc(Cl)c2)c1` (stereo not drawn): the Potency entry in assay [1] and in assay [3] was “inactive” throughout. In assay [2], the Potency was 8.33 µM (active).
On to `C=C[C@H]1[C@H](O[C@@H]2O[C@H](CO)[C@@H](O)[C@H](O)[C@H]2O)OC=C(C(=O)OC)[C@H]1CCOC(=O)c1cc(O)c(O)c(O)c1`, for which the Potency entry in assay [1] and in assay [2] was “inactive” in each case.
Regarding `NCc1c[nH]c(=S)n1[C@@H]1CCc2c(F)cc(F)cc2C1`, the Potency entry in assay [1] and in assay [2] was “inactive” each time.
Regarding `C=C(CO[C@@H]1O[C@H](CO[C@@H]2OC[C@](O)(CO)[C@H]2O)[C@@H](O)[C@H](O)[C@H]1O)C1Cc2cc(C(C)=O)ccc2O1` (stereo partly drawn), the Potency entry in assay [1] and in assay [2] was “inactive” in each case.
Take `CCOc1ccc(S(=O)(=O)n2c(C)nc3ccccc32)cc1`: the Potency entry in assay [1] was “inactive”. Besides, the Potency in assay [2] was 8.93 µM (active).
On to `COc1cc2c(cc1O)CC[C@H]1[C@@H]2CC[C@]2(C)[C@H](O)CC[C@@H]12`, for which, in assay [1], the Potency entry is “inactive”. In addition, the Potency in assay [3] was 39.8 µM (active); in assay [2], 1.45 µM (active).
As to `OC[C@H]1O[C@@H](OC[C@H]2O[C@@H](OC/C=C/c3ccccc3)[C@H](O)[C@@H](O)[C@@H]2O)[C@@H](O)[C@@H]1O`, the Potency entry in assay [1] and in assay [2] was “inactive” each time.
`CC1(C)CC[C@]2(C(=O)O[C@@H]3O[C@H](CO)[C@@H](O)[C@H](O)[C@H]3O)CC[C@]3(C)C(=CCC4[C@@]5(C)C[C@@H](O)[C@H](O)[C@@](C)(CO)C5CC[C@]43C)C2[C@@H]1O` (stereo partly drawn): the Potency result in assay [1] and in assay [2] was “inactive” in each case.
As for `Nc1ncnc2c1nc(N)n2[C@@H]1O[C@H](CO)[C@@H](O)[C@H]1O`, the Potency entry in assay [1] and in assay [3] was “inactive” throughout. In addition, in assay [2], the Potency was 1.45 µM (active).
For `COc1cc2c(cc1OC)CC(=O)N(CCCNC[C@H]1Cc3cc(OC)c(OC)cc31)CC2`, the Potency entry in assay [1] and in assay [2] was “inactive” throughout.
In the case of `C=C1C[C@]23C[C@H]1CC[C@H]2C1=C[C@H]2OC(=O)[C@@](C)([C@H]1[C@@H]3C(=O)O)[C@H]2O`, the Potency entry in assay [1] and in assay [2] was “inactive” throughout.
With `C=C[C@@H]1[C@H](O[C@@H]2O[C@H](CO)[C@@H](O)[C@H](O)[C@H]2O)OC=C(C(=O)O)[C@H]1CCOC(=O)/C=C/c1ccc(O)c(O)c1`, the Potency result in assay [1] and in assay [2] was “inactive” throughout.
On to `CC(=O)OC1C(OC(=O)c2ccccc2)C2C(C)(C)CC(=O)CC2(C)C23CCC(C)(C2)C(O)CC13` (stereo not drawn), for which the Potency entry in assay [1] and in assay [2] was “inactive” throughout.
Take `COC1=CC(=O)CC(C)C12Oc1cc(OC)cc(O)c1C2=O` (stereo not drawn): the Potency result in assay [1] and in assay [2] was “inactive” each time.
As to `C=C[C@H]1C(O[C@@H]2O[C@H](CO)[C@@H](O)[C@H](O)[C@H]2O)OC=C2C(=O)N3CCc4c([nH]c5ccccc45)C3CC21` (stereo partly drawn), the Potency entry in assay [1] and in assay [2] was “inactive” in each case.
For `C=CC(C)(C)C12C=C(OC)C(=O)N3C(C(C)C)C(=O)NC31N(OC)c1ccccc12` (stereo not drawn), the Potency result in assay [1] and in assay [2] was “inactive” in each case.

Source of the values: PubChem BioAssay (NCATS).
